# CYP2C19 act = cytochrome P450 2C19 (human) activation; P33261; recombinant CYP2C19, luciferin-H EGE luminescence; active compounds read high; 0 = fully inhibited enzyme, 1 = untreated enzyme; activation factor at 5 µM; 96,000 tested, under 10 active; AID 1025;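 active means activation factor of at least 2 at 5 µM in the primary screen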;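 further: 0 = wells with 2.5 mM tranylcypromine and 1 = vehicle-only wells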
# CYP2C9 inhib = human CYP2C9 inhibition. CYP2C9 Supersomes, luciferin-H conversion, luminescence. inhibition, % at 5 µM. 96,000 tested, 20% active;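 active means blocking of liver enzyme CYP2C9 beyond about 50% at 5 µM, limit read from the data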
# Target sequence (P11712 whole entry, looked up): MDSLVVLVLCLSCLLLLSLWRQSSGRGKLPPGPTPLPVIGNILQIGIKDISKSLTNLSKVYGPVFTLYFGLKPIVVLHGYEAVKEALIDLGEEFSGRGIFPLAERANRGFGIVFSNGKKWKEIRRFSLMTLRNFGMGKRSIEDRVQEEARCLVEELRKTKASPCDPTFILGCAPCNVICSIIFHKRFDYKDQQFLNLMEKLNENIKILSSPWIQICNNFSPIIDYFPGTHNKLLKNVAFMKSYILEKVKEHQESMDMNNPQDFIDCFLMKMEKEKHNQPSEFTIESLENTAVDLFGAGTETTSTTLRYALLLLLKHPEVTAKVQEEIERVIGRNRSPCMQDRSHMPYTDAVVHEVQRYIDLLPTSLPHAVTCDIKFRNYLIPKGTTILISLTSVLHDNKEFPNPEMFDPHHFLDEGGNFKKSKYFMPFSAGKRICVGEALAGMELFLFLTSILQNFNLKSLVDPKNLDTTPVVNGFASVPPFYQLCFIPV
# CYP2C19 inhib = blocks human cytochrome P450 2C19. P33261. inhibition, % at 5 µM. CYP2C19 Supersomes, luciferin-H EGE luminescence, 30 min. AID 778. 96,000 tested, 21% active;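 active means CYP2C19 inhibition above a set limit at 5 µM in the primary screen, cut at about 50% in these data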;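 further: plate controls were negative control wells for no effect and 2.5 mM tranylcypromine positive control for full effect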
# CYP2C9 activ = CYP2C9 (human) activation; recombinant CYP2C9, luciferin-H conversion, luminescence; active compounds read high; factor 1 = untreated enzyme, 0 = blocked; activation factor at 5 µM; 96,000 tested, 1.4% active;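 active means activation factor of 2 or more for CYP2C9 at a 5 µM dose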;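 further: 0 = sulfaphenazole-blocked wells and 1 = vehicle-only wells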
# An asterisk follows results filed as active. Sampled rows, rich in hits. Any-hit rate of the full collection: about 31%.
SMILES,CYP2C19 act,CYP2C9 inhib,CYP2C19 inhib,CYP2C9 activ
O=S(=O)(c1ccc2c(c1)OCCO2)N1CCN(c2cccc(Cl)c2)CC1,0.1,58*,89*,0.4
N#Cc1cc2c(nc1SCc1nc3ccccc3[nH]1)CCC2,0.8,28,19,0.7
COc1ccc(S(=O)(=O)Nc2nnc(C(C)(C)C)s2)cc1,1,29,0,0.7
CCCOc1ccc(NC(=O)c2c(-c3ccccc3)noc2C)cc1,0.9,1,6,1
COc1ccc(CC(=O)NCc2ccccn2)cc1OC,0.9,-6,10,1.1
CCc1ccc2nc(SCC(=O)N(CC)CC)c(C#N)cc2c1,0.9,22,9,0.8
CCCCn1c(SCC(=O)N2CCCc3ccccc32)nc2c1c(=O)n(C)c(=O)n2C,0.8,63*,18,0.4
O=C(Nc1ccncc1)C1COc2ccccc2O1 (stereo not drawn),0,52*,96*,0.5
COc1ccc(C(C)NC(=O)C2CCCO2)cc1OC (stereo not drawn),0.9,-3,5,1
COc1ccc(CN(Cc2cccnc2)C(=S)NCCc2ccccc2)cc1OC,0,94*,96*,0.1
N/C(COc1cccc(C(F)(F)F)c1)=N\NC(=O)c1cccnc1Oc1ccccc1,0.8,-8,21,1.1
COc1ccc(CNS(=O)(=O)c2ccc(S(=O)(=O)N3CCCCC3)cc2)cc1,0.8,33,22,0.7
Cc1cccc(NS(=O)(=O)c2cccs2)c1,0.1,20,93*,0.8
CN(c1ccc(C(=O)Nc2ccccc2C(F)(F)F)cc1)S(C)(=O)=O,0.8,-2,15,1
CCc1nc(SCC(=O)NNC(=O)C(C)C)c2ccccc2n1,0.8,-37,18,1.4
Cc1ccc(N(CC(O)CN2CCOCC2)S(=O)(=O)c2ccc3ccccc3c2)cc1 (stereo not drawn),0.8,52*,19,0.5
COC(=O)c1ccc(NS(=O)(=O)N(C)C)cc1,0.1,79*,87*,0.2
O=C(NNc1c2ccccc2nc2ccccc12)c1ccc(O)cc1O,0.3,71*,66*,0.3
CCCS(=O)(=O)N1CCCC(C(=O)N2CCC(Cc3ccccc3)CC2)C1 (stereo not drawn),0.3,51*,69*,0.5
CCC(C)NC(=O)C1CN(S(=O)(=O)c2ccccc2)CCN1S(=O)(=O)c1ccccc1 (stereo not drawn),0.3,23,66*,0.8
Brc1cccc(/C=N\n2cnnc2)c1,0.6,8,38,0.9
COc1ccc(C2C(=O)N(C3CCCCC3)CC(=O)N2Cc2ccco2)cc1 (stereo not drawn),0.8,14,20,0.9
Cc1cc(NC(=O)CSc2cn(CCNC(=O)c3ccc(F)cc3)c3ccccc23)no1,0.4,75*,64*,0.3
O=C(Cc1cccs1)N1CCN(c2nc(-c3ccc(Cl)cc3)cs2)CC1,0.3,91*,65*,0.1
COc1ccccc1NC(=O)N1CCC(C(=O)c2ccc(F)cc2)CC1,0.7,-237,32,3.4*
SMILES,CYP2C19 act,CYP2C9 inhib,CYP2C19 inhib,CYP2C9 activ
C/C(=N\Nc1ccc([N+](=O)[O-])cc1)c1cccc(N)c1,0.1,40,90*,0.6
CCOCCCN(Cc1ccco1)C(=O)c1cc2c(=O)[nH]c3ccc(C)cc3c2s1,0.8,21,19,0.8
Cc1ccc(-c2c(C#N)c(N)nc3c2CCCCC3)o1,0.5,50*,53*,0.5
O=C(Nc1ccccc1N1CCOCC1)c1ccccc1NS(=O)(=O)c1ccc(F)c(F)c1,0.6,81*,37,0.2
CCOC(=O)c1ccc2c(c1)nc(SCC(=O)N1CCCCC1)n2CC,0.2,88*,78*,0.1
O=S(=O)(/N=C(/c1ccc(Cl)cc1)N1CCOCC1)c1ccc(Cl)cc1,1,-3,0,1
CC1CCc2c(C(=O)NCCCN3CCOCC3)csc2C1 (stereo not drawn),1,-6,-1,1.1
Cc1nn(-c2ccccc2)c(N2CCCC2)c1/C=N/O,1,-16,3,1.2
Cc1nc2ccc(S(=O)(=O)N(C)CC(=O)NCc3ccc4c(c3)OCO4)cc2s1,0.4,53*,57*,0.5
Clc1ccc(-n2cccc2/C=N/n2cnnc2)cc1,0.4,56*,57*,0.4
CCOC(=O)CN1Cc2cccc(C(=O)O)c2C1=O,1.1,-1,-14,1
C=C1CSc2nc3ccccc3c(=O)n21,1,-7,-3,1.1
COc1cccc(CNn2cnnc2)c1OCc1ccccc1F,0.2,30,76*,0.7
O=S(=O)(c1ccc(-c2ccccc2)cc1)N1CCOCC1,1.1,-4,-10,1
O=C(/C=C\Nc1ccccn1)c1ccccc1,0.2,38,79*,0.6
COc1cc(C(=O)NCCN2CCOCC2)cc(OC)c1OC,1.1,-10,-9,1.1
CCCC(=O)N1CCN(c2ccc(NC(=O)c3cc4ccccc4o3)cc2Cl)CC1,0.2,82*,81*,0.2
CNC(=O)c1csc(-c2ccc(C)cc2)n1,0.9,29,13,0.7
CC(C)c1ccc(NC(=O)N2CCC(c3nc4ccccc4o3)CC2)cc1,0.9,27,13,0.7
Cc1nc2c(cnn2-c2ccccc2Cl)c(=O)n1-c1ccc(N2CCC(C)CC2)cc1,0.3,-38,72*,1.4
O=C(Nc1ccc2c(c1)OCCO2)c1ccc(Br)c(S(=O)(=O)N2CCOCC2)c1,0.2,53*,82*,0.5
CCc1c(C)nc(N)n2c(SCC(=O)N3CCN(c4ccccc4OC)CC3)nnc12,0.7,20,32,0.8
Cc1ccc(CNC(=O)c2cn(C3CCCCC3)c(=O)c3c2c2ccccc2n3C)o1,0.8,39,24,0.6
O=C1CCCC2=C1C(c1c(Cl)nc3sccn13)C1=C(CCCC1=O)N2,0.7,35,27,0.7
Cc1nn(Cc2ccc(Cl)c(Cl)c2)c(C)c1NC(=O)c1cc(-c2ccc3c(c2)OCO3)on1,0.7,66*,34,0.3
SMILES,CYP2C19 act,CYP2C9 inhib,CYP2C19 inhib,CYP2C9 activ
O=C(c1c(F)cccc1F)N1CCN(c2ncccn2)CC1,0.8,65*,23,0.3
O=C(Nc1ncccc1O)c1cccc(S(=O)(=O)N2CCc3ccccc32)c1,0.3,75*,72*,0.2
CCCCOc1cccc(-c2cc(C(=O)NNC(=S)NCC)c3ccccc3n2)c1,1,11,-4,0.9
COC(=O)c1ccc(CSc2nnc(NCc3ccccc3)s2)o1,0.8,26,24,0.7
COc1cccc(NC(=O)CSc2nnc(-c3cccc(OC(C)C)c3)n2N)c1,0.6,76*,42,0.2
O=C(CCc1nc(-c2ccccc2F)no1)NC1CCN(Cc2ccccc2)CC1,1.1,35,-10,0.7
COc1cccc(C(=O)Nc2ncc3c(n2)CC(C)(C)CC3=O)c1,1,8,3,0.9
CN1CSC2=C(C#N)C(c3cccc(OCc4ccccc4)c3)CC(=O)N2C1 (stereo not drawn),0.8,84*,18,0.2

# Assay outcomes (PubChem BioAssay)
